About 360 (28%) of roughly 1,300 compounds were called active.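 Rule for the calls: active = average inhibition of at least 50%, with Z-scores no higher than 3 in both the phospho-tyrosine peptide and fluorescence counterscreens; inactive = the rest.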 Not all results are given here.
Columns and labels:
[1] = retest of Hck:Nef kinase inhibitor hits, confirmation, biochemical, Z-Lyte FRET, 384-well, p-Tyr peptide counterscreen (AID 463188); settings: Recombinant Hck-YEEI:Nef, Z-Lyte FRET kinase assay; measured here: p-Tyr peptide counterscreen; at 10 µM
[2] = molecular target: Tyrosine-protein kinase HCK (Homo sapiens) (UniProt P08631); test: as above; settings: Recombinant Hck-YEEI:Nef, Z-Lyte FRET kinase assay; at 10 µM; stronger effect = higher value
Tyrosine-protein kinase HCK (Homo sapiens), sequence (P08631 whole entry, looked up): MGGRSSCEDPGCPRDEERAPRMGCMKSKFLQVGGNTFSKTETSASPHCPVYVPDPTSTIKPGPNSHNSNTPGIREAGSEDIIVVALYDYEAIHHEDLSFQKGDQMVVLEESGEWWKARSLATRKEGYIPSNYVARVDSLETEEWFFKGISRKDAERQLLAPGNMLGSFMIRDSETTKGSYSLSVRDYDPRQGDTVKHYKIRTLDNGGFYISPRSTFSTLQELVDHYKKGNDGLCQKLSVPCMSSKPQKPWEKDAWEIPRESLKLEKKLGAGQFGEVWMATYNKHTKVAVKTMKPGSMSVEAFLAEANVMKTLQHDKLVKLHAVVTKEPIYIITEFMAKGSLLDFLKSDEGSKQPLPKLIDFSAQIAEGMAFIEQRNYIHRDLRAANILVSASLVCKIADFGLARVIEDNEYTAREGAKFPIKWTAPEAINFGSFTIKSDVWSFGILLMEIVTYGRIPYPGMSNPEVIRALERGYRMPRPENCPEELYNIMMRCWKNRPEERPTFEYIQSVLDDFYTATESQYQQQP

| SMILES | z-score [1] | inhibition [2] | inhibition [1] |
| --- | --- | --- | --- |
| Cc1ccc(/C=C/C(=O)Nc2ccc([N+](=O)[O-])c(NC(=O)/C=C/c3ccc(C)o3)c2)o1 | -2.13 | 51.4% (active) |  |
| CCn1c(=O)c2cc(C(=O)Nc3cccc(C(C)=O)c3)sc2c2ccccc21 | 0.522 | 30.2% (inactive) |  |
| Cc1ccc(-c2cc(C(=O)NCc3cn(C)nc3C)c3cc(Br)ccc3n2)cc1 | -0.98 | 46.1% (inactive) |  |
| Cc1ccc(S(=O)(=O)c2c(N)n(C)c3nc4ccccc4nc23)cc1 | 15.1 | 51.3% (inactive) |  |
| N#Cc1c(-c2cccs2)nc(SCC(=O)c2ccc(Br)cc2)[nH]c1=O | -2.14 | 54.2% (active) |  |
| CCOc1ccc(-c2nc(N)ncc2-c2ccccc2OC)c(O)c1 | -1.74 | 63.2% (active) |  |
| CCN(CC)c1ccc2cc(C(=O)O)c(=O)oc2c1 |  |  | 180 |
| CCOc1ccccc1C1C(C(=O)OC)=CN(C)C=C1C(=O)OC |  |  | 41.6 |
| COc1ccc(N=Cc2c(O)[nH]c3ccccc23)cc1OC | 2.53 | 67.3% (active) |  |
| COC(=O)c1ccc(OCC(O)CN(CCO)CC(O)Cn2ccc3ccccc32)cc1 (configuration not stated) | 3.64 | -1.67% (inactive) |  |
| O=C1Oc2ccccc2C(=O)/C1=C/c1ccccc1O | -0.0667 | 30.1% (inactive) |  |
| O=C(O)CCn1cc(/C=C/C(=O)c2ccc(Cl)cc2)c(-c2cccc(Br)c2)n1 | -0.131 | 24.8% (inactive) |  |
| O=C(Nc1ccc(S(=O)(=O)Nc2nccs2)cc1)c1cc(-c2ccncc2)nc2ccccc12 | -0.658 | 65.3% (active) |  |
| O=C(NCc1ccccc1)C1CCCN(c2nc3ccsc3c(=O)s2)C1 (configuration not stated) | 2.05 | 18.7% (inactive) |  |
| CN(C(=O)COC(=O)c1cc(-c2ccco2)nc2ccccc12)C1CCS(=O)(=O)C1 (configuration not stated) | 0.38 | 49.5% (inactive) |  |
| Cc1cccc(-[n+]2c(-c3cccc(Br)c3)[nH]c3nc4ccccc4nc32)c1 | -0.694 | 13.5% (inactive) |  |
| Clc1ccc2c(c1)C1=C(C(c3ccncc3)O2)C(c2ccc(Br)cc2)n2ncnc2N1 (configuration not stated) | 1.34 | 92.8% (active) |  |
| COC(=O)C1=CN(Cc2ccc(OC)c(OC)c2)C=C(C(=O)OC)C1c1cccs1 |  |  | 22.9 |
| CN(C)S(=O)(=O)c1cccc(-c2nn(-c3ccccc3)cc2/C=C2\SC(=S)N(CC(=O)O)C2=O)c1 | -1.38 | 38.1% (inactive) |  |
| Cc1cc(OC(=O)c2ccccc2Cl)ccc1N1C(=O)CCC1=O | 0.0636 | 11.5% (inactive) |  |
| C=C(C)COc1ccc(-c2nc(N)ncc2-c2ccccc2OC)c(O)c1 | -0.555 | 55.8% (active) |  |
| O=[N+]([O-])c1cc(Cl)cc(/C=N/NC(=S)Nc2cc(S(=O)(=O)N3CCOCC3)ccc2Cl)c1O | -0.299 | 63.6% (active) |  |
| O=[N+]([O-])c1cccc(Nc2c3ccccc3nc3ccccc23)c1 | 0.872 | 9.19% (inactive) |  |
| Cc1cccn2c(=O)c3cc(C#N)c(=O)n(CCCN4CCOCC4)c3nc12 |  |  | 248 |
| CCCn1c(=NC(C)=O)c(C(=O)OCC)cc2c(=O)n3ccccc3nc21 | 85.9 | 33.1% (inactive) |  |

| SMILES | z-score [1] | inhibition [2] | inhibition [1] |
| --- | --- | --- | --- |
| O=C(Nc1ccncc1)c1cc(-c2ccccn2)nc2ccc(Br)cc12 | 0.0526 | 76.4% (active) |  |
| c1ccc(CSc2nnc(-c3ccco3)c(-c3ccco3)n2)cc1 | 0.442 | 26.4% (inactive) |  |
| COCCCn1c(-c2cccs2)nc2nc3ccccc3nc21 |  |  | 61.4 |
| CC(C)(C)OC(=O)NCCCCCC(=O)N/N=C/c1coc2ccccc2c1=O | -0.798 | 80.9% (active) |  |
| CC(=O)Oc1ccc2c(C)c(CC(C)O)c(=O)oc2c1 (configuration not stated) |  |  | 122 |
| CC(C)n1cnc2c(Nc3cccc(Cl)c3)nc(N(CCO)CCCO)nc21 | -1.42 | 92.6% (active) |  |
| O=C(CSc1cccc2cccnc12)N/N=C/c1cccnc1 | -0.0644 | 36.9% (inactive) |  |
| CCn1c(=N)c(C(=O)NCCCOC)cc2c(=O)n3cccc(C)c3nc21 |  |  | 192 |
| Oc1c(Cl)cc(Cl)c(Cl)c1Cc1c(O)c(Cl)cc(Cl)c1Cl | -1.64 | 12.2% (inactive) |  |
| Cc1ncc(CC(=O)n2cc(C(=O)c3cc(Cl)ccc3O)cn2)s1 | -1.16 | 75% (active) |  |
| Cc1ccc(SC(CC(=O)c2ccc(C(C)(C)C)cc2)C(=O)O)cc1 (configuration not stated) | -0.516 | 20.8% (inactive) |  |
| COC/C=C/C1=CC2=CC(=O)C(C)(OC(=O)CCC(=O)OC)C(=O)C2=CO1 (configuration not stated) | -0.884 | 43.8% (inactive) |  |
| COc1cccc(C(=O)c2cc3ccc(O)cc3oc2=O)c1 |  |  | 51.8 |
| COC(=O)Cc1cc(=O)oc2c(C)c(O)ccc12 |  |  | 94.6 |
| Cc1ccc(-n2c(=O)c(C#N)cc3c(=O)n4ccccc4nc32)cc1C |  |  | 15.8 |
| O=C(NNC(=O)c1csc(-c2cccnc2)n1)Nc1ccc(Cl)cc1 | -0.478 | 11.4% (inactive) |  |
| COc1cccc(CNC(=O)CCC2CCCN(Cc3ccc(OC(F)F)cc3)C2)c1 (configuration not stated) | 0.273 | 13.3% (inactive) |  |
| O=C(Cc1ccccc1)Nc1cccc(C(=O)N/N=C/c2ccco2)c1 | -0.994 | 30% (inactive) |  |
| CN(CC(=O)Nc1cccc(F)c1)CC(=O)Nc1cccc([N+](=O)[O-])c1 | -0.0694 | 62.1% (active) |  |
| OC(c1nnc(-c2ccccc2)o1)c1cccs1 (configuration not stated) | -1.39 | 19.9% (inactive) |  |
| Cc1cc(C)c2nc(-c3cccnc3)cc(C(=O)Nc3ccc(S(=O)(=O)Nc4onc(C)c4C)cc3)c2c1 | -1.22 | 40.5% (inactive) |  |
| COc1ccc(C(=O)n2nc(-c3ccc(Cl)cc3)nc2N)cc1OC | 3.28 | 2.06% (inactive) |  |
| Cc1cc(/C=N/Nc2ccc([N+](=O)[O-])cn2)c(C)n1-c1cccc(C(=O)O)c1 | 0.131 | 38.5% (inactive) |  |
| CCCCN(CCCC)CC(O)Cn1c2ccccc2c(=O)c2ccccc21 (configuration not stated) |  |  | 80.9 |

Source: PubChem BioAssay AID463188 (University of Pittsburgh Molecular Library Screening Center, 2010)
